Experimental data taken from article PMC7862700, “An all-to-all approach to the identification of sequence-specific readers for epigenetic DNA modifications on cytosine”.

What was measured:
Assay in all cases: DAPPL (digital affinity profiling via proximity ligation, sequencing); 10 mM Tris-HCl pH 7.5, 50 mM NaCl, 1 mM DTT, 4% glycerol, room temperature, 30 min; GST-TFs on glutathione beads, 16-mer random dsDNA library, 0.1% formaldehyde crosslink after washing; high values mean tight binding
Details in all cases: protein: recombinant; tags: N-terminal GST; dsDNA, one strand shown
ERF = biological target: T1, ERF (Homo sapiens, UniProt P50548 1-548)
T1 sequence: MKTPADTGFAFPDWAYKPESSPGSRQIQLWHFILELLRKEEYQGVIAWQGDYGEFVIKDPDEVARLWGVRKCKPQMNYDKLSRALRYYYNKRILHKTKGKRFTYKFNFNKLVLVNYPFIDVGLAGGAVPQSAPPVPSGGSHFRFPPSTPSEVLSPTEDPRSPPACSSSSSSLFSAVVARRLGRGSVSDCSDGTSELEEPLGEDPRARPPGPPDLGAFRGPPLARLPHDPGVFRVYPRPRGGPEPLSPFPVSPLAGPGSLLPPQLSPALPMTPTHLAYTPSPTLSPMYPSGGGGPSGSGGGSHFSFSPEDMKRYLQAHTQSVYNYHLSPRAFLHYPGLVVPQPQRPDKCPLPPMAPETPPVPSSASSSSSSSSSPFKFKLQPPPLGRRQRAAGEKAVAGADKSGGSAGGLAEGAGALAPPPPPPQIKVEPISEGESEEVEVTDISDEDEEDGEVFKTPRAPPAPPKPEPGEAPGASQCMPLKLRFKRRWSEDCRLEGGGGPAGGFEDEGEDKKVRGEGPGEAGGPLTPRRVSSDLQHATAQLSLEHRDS
Procedure, shortened: (§1)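 Each value of binding signal is a hexamer's read frequency for a factor divided by the same hexamer's frequency in the tag-only sample. Barcoded, bead-captured GST fusions of human transcription factors made in yeast were pooled with that sample and incubated with 200 nmole of a random double-stranded 16-mer DNA library in Tris/NaCl/DTT/glycerol buffer at room temperature for 30 min. Washing, 0.1% formaldehyde crosslinking, proximity ligation, PCR and Illumina NextSeq500 sequencing followed.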

ETV3L = biological target: T2, ETV3L (Homo sapiens, UniProt Q6ZN32 1-361)
T2 sequence: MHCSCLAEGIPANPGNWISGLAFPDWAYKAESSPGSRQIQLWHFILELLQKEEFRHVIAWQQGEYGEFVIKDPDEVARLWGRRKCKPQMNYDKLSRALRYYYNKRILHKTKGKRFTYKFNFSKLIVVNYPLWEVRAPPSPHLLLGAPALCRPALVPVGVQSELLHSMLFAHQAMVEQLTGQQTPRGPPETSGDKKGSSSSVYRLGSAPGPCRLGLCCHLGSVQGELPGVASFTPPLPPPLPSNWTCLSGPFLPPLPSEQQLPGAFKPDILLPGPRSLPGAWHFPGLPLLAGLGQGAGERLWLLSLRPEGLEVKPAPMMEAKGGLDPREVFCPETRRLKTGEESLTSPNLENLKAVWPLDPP
Procedure, shortened: as §1

ETS2 = biological target: T3, ETS2 (Homo sapiens, UniProt P15036 1-469)
T3 sequence: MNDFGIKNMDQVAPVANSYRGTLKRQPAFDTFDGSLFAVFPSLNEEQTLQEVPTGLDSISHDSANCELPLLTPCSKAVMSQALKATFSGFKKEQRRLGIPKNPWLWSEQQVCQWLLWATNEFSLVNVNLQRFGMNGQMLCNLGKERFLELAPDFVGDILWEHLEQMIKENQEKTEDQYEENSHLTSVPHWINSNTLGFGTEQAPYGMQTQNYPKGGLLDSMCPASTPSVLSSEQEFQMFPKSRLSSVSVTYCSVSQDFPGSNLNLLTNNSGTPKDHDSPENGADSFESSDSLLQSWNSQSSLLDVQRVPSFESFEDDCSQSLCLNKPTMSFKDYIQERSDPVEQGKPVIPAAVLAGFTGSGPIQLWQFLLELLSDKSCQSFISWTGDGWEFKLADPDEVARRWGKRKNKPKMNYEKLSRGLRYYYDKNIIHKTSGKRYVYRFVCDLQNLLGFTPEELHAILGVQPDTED
Procedure, shortened: as §1

ETV7 = biological target: T4, ETV7 (Homo sapiens, UniProt Q9Y603 1-341)
T4 sequence: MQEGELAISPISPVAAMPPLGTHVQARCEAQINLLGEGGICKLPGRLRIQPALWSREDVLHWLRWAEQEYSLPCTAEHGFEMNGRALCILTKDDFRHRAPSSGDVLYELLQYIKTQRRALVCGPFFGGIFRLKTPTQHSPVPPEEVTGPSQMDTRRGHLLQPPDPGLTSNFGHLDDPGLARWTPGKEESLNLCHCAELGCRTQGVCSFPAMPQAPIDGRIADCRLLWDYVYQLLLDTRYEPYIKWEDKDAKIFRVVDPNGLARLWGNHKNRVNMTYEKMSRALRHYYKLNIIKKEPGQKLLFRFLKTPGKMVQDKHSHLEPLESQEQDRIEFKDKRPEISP
Procedure, shortened: as §1

ELF5 = biological target: T5, ELF5 (Homo sapiens, UniProt Q9UKW6-2 1-255)
T5 sequence: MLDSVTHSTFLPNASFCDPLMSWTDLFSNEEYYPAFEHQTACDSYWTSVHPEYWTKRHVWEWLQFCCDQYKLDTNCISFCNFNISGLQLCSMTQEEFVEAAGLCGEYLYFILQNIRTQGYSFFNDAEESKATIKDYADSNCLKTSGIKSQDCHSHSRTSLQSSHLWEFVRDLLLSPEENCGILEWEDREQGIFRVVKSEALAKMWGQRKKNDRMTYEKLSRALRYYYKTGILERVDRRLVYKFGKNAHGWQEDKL
Procedure, shortened: as §1

ETV3 = biological target: T6, ETV3 (Homo sapiens, UniProt P41162-2 1-143)
T6 sequence: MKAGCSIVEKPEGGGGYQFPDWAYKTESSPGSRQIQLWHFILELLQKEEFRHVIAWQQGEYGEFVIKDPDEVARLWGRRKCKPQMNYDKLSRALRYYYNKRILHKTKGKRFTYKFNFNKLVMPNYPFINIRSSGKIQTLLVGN
Procedure, shortened: as §1

ETV6 = ETV6 (Homo sapiens, UniProt P41212 1-452)
ETV6, sequence (P41212 whole entry): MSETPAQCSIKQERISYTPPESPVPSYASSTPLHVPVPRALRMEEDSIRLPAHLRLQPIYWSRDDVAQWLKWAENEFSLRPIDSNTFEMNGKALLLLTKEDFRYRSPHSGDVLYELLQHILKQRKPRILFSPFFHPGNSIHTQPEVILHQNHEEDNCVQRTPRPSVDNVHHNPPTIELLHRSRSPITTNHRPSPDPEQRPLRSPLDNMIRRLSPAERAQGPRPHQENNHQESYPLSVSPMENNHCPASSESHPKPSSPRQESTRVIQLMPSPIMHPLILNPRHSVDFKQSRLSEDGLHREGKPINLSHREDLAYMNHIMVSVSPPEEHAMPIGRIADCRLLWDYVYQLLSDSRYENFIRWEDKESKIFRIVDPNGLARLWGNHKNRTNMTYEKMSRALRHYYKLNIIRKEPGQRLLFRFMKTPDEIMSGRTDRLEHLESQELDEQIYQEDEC
Procedure, shortened: as §1

SPDEF = biological target: T7, SPDEF (Homo sapiens, UniProt O95238 1-335)
T7 sequence: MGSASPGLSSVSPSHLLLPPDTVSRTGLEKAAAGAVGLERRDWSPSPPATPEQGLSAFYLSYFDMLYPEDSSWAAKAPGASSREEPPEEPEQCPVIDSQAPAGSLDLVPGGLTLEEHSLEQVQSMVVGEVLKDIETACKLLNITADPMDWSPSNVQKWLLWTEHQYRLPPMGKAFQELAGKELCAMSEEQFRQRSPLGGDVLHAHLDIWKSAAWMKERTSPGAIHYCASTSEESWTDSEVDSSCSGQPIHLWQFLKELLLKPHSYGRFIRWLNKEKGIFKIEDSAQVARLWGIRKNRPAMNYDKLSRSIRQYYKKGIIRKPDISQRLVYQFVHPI
Procedure, shortened: as §1

| Sequence | binding signal (ERF) | binding signal (ETV3L) | binding signal (ETS2) | binding signal (ETV7) | binding signal (ELF5) | binding signal (ETV3) | binding signal (ETV6) | binding signal (SPDEF) |
| --- | --- | --- | --- | --- | --- | --- | --- | --- |
| GACTTT | 1.09 fold enrichment (6-mer frequency, TF over GST control) | 1.13 fold enrichment (6-mer frequency, TF over GST control) | 1.17 fold enrichment (6-mer frequency, TF over GST control) | 1.2 fold enrichment (6-mer frequency, TF over GST control) | 1.13 fold enrichment (6-mer frequency, TF over GST control) | 1.14 fold enrichment (6-mer frequency, TF over GST control) | 1.14 fold enrichment (6-mer frequency, TF over GST control) |  |
| TCATGG | 1.07 fold enrichment (6-mer frequency, TF over GST control) | 1.05 fold enrichment (6-mer frequency, TF over GST control) | 1.1 fold enrichment (6-mer frequency, TF over GST control) | 1.1 fold enrichment (6-mer frequency, TF over GST control) | 1.07 fold enrichment (6-mer frequency, TF over GST control) | 1.11 fold enrichment (6-mer frequency, TF over GST control) | 1.11 fold enrichment (6-mer frequency, TF over GST control) |  |
| ACCGAA | 1.09 fold enrichment (6-mer frequency, TF over GST control) | 1.04 fold enrichment (6-mer frequency, TF over GST control) | 1.07 fold enrichment (6-mer frequency, TF over GST control) |  |  | 1.02 fold enrichment (6-mer frequency, TF over GST control) | 1 fold enrichment (6-mer frequency, TF over GST control) |  |
| AACGCC | 1 fold enrichment (6-mer frequency, TF over GST control) | 1.11 fold enrichment (6-mer frequency, TF over GST control) | 1.06 fold enrichment (6-mer frequency, TF over GST control) |  | 1.01 fold enrichment (6-mer frequency, TF over GST control) | 1.06 fold enrichment (6-mer frequency, TF over GST control) | 1.19 fold enrichment (6-mer frequency, TF over GST control) |  |
| CGAAAT | 1.03 fold enrichment (6-mer frequency, TF over GST control) |  |  | 1.11 fold enrichment (6-mer frequency, TF over GST control) |  | 1.03 fold enrichment (6-mer frequency, TF over GST control) |  | 1.04 fold enrichment (6-mer frequency, TF over GST control) |
| GGAATT | 1.08 fold enrichment (6-mer frequency, TF over GST control) |  | 1.21 fold enrichment (6-mer frequency, TF over GST control) | 1.15 fold enrichment (6-mer frequency, TF over GST control) | 1.28 fold enrichment (6-mer frequency, TF over GST control) | 1.2 fold enrichment (6-mer frequency, TF over GST control) | 1.14 fold enrichment (6-mer frequency, TF over GST control) | 1.16 fold enrichment (6-mer frequency, TF over GST control) |
| CAGATG | 1.11 fold enrichment (6-mer frequency, TF over GST control) |  | 1.05 fold enrichment (6-mer frequency, TF over GST control) | 1.13 fold enrichment (6-mer frequency, TF over GST control) |  | 1.02 fold enrichment (6-mer frequency, TF over GST control) | 1.03 fold enrichment (6-mer frequency, TF over GST control) |  |
| GGTTTA | 1.11 fold enrichment (6-mer frequency, TF over GST control) |  | 1.02 fold enrichment (6-mer frequency, TF over GST control) | 1.15 fold enrichment (6-mer frequency, TF over GST control) | 1.08 fold enrichment (6-mer frequency, TF over GST control) | 1.1 fold enrichment (6-mer frequency, TF over GST control) | 1.07 fold enrichment (6-mer frequency, TF over GST control) | 1.1 fold enrichment (6-mer frequency, TF over GST control) |
| CTCAGG | 1.02 fold enrichment (6-mer frequency, TF over GST control) |  | 1.12 fold enrichment (6-mer frequency, TF over GST control) |  | 1.04 fold enrichment (6-mer frequency, TF over GST control) | 1.01 fold enrichment (6-mer frequency, TF over GST control) | 1.08 fold enrichment (6-mer frequency, TF over GST control) | 1 fold enrichment (6-mer frequency, TF over GST control) |
| CTATGA | 1.12 fold enrichment (6-mer frequency, TF over GST control) |  | 1.15 fold enrichment (6-mer frequency, TF over GST control) | 1.08 fold enrichment (6-mer frequency, TF over GST control) | 1 fold enrichment (6-mer frequency, TF over GST control) |  |  | 1.07 fold enrichment (6-mer frequency, TF over GST control) |
| AACGTA | 1.05 fold enrichment (6-mer frequency, TF over GST control) |  |  | 1.05 fold enrichment (6-mer frequency, TF over GST control) | 1 fold enrichment (6-mer frequency, TF over GST control) | 1.04 fold enrichment (6-mer frequency, TF over GST control) | 1.03 fold enrichment (6-mer frequency, TF over GST control) | 1.01 fold enrichment (6-mer frequency, TF over GST control) |
| GGTTCA | 1.01 fold enrichment (6-mer frequency, TF over GST control) |  | 1.11 fold enrichment (6-mer frequency, TF over GST control) |  | 1.02 fold enrichment (6-mer frequency, TF over GST control) | 1.09 fold enrichment (6-mer frequency, TF over GST control) | 1.09 fold enrichment (6-mer frequency, TF over GST control) | 1.13 fold enrichment (6-mer frequency, TF over GST control) |
